This passage reports growth inhibition results from PubChem BioAssay (NCI).

A short description of assay [1]: NCI Yeast Anticancer Drug Screen. Data for the rad50 strain (AID 155).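 Note: 0% = growth of vehicle-only cultures of the same strain.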 The conditions noted are these: S. cerevisiae rad50 strain growth inhibition; at 50.0 µM; hits give high values. Put shortly:
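Cells are treated with compound, grown, and their growth is then scored against vehicle-only cultures of the same repair-deficient yeast strain.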

A short description of assay [2]: NCI Yeast Anticancer Drug Screen. Data for the mec2-1 strain (AID 157). The conditions noted are these: S. cerevisiae mec2-1 strain, at 50.0 µM, hits give high values. Put shortly:
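Compounds were applied to mec2-1 yeast cells. Their growth was then compared with that of vehicle-treated cultures to give growth inhibition.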

Assay [3] in a line: NCI Yeast Anticancer Drug Screen. Data for the sgs1 mgt1 strain (AID 161).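 Note: 0% = growth of cultures given vehicle only.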 To be noted: S. cerevisiae sgs1 mgt1 strain, at 50.0 µM, hits give high values. Put shortly:
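Yeast cells carrying a defined DNA-repair defect were exposed to test compounds. Growth inhibition was measured relative to vehicle-treated controls.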

Assay [4] in a line: NCI Yeast Anticancer Drug Screen. Data for the cln2 rad14 strain (AID 165).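 Note: 0% = growth equal to vehicle treated cultures.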 The conditions noted are these: S. cerevisiae cln2 rad14 strain, at 50.0 µM, hits give high values. Put shortly:
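Strain: cln2 rad14 yeast, altered in cell cycle control and DNA damage repair. Read-out: growth inhibition vs vehicle.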

Assay [5] is described as follows: NCI Yeast Anticancer Drug Screen. Data for the bub3 strain (AID 167). To be noted: S. cerevisiae bub3 mutant strain, at 50.0 µM, hits give high values. Put shortly: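 Part of a panel of yeast mutants defective in DNA damage repair or cell cycle regulation. Each strain is grown with compound, and inhibition is calculated relative to solvent-treated cultures.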
Assay [6] can be described thus: NCI Yeast Anticancer Drug Screen. Data for the mlh1 rad18 strain (AID 175). To be noted: S. cerevisiae mlh1 rad18 strain growth inhibition; at 50.0 µM; hits give high values. Put shortly: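 A repair-deficient yeast strain is exposed to test compound, and growth is scored relative to vehicle-treated controls.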

Compounds without any hit were thinned out: in the full panel of roughly 79,000, 15% have a hit. Values without a mark were called inactive. Activity calls are given as the source filed them. Cut-off read from the data, not from the text of the source: active = growth inhibition above about 70%; inactive = the rest.

`O=[N+]([O-])c1cccc(S/N=C/c2c(O)ccc3ccccc23)c1`: the growth inhibition in assay [1] is 98.5% (active); in assay [2], 99.1% (active); in assay [3] it was 99.2% (active); in assay [4], 72.8% (active); in assay [5], 98.5% (active); in assay [6], 97.8% (active).
For the molecule `O=c1[nH]cnc2c1nnn2CCCCCCCCCCCCn1nnc2c(=O)[nH]cnc21`, the growth inhibition is -5.9% in assay [1]; -10.2% in assay [2]; 4.5% in assay [3]; -4.2% in assay [4]; 12.7% in assay [5]; 24.8% in assay [6].
In the case of `COc1cc(OC)c(NC(=O)/C=C/c2ccccc2)cc1Cl`, the growth inhibition in assay [1] was -3.45%; in assay [2] it was -75.7%; in assay [3] it was 7.85%; in assay [4], -21.4%; in assay [5], 11.2%; in assay [6], 21%.
As for `CCC(C)CN1C(=O)NC(C)(Cc2ccccc2)C1=O` (stereo unspecified), the growth inhibition is 18.6% in assay [1]; 1.25% in assay [2]; 1.15% in assay [3]; 16.8% in assay [4]; 7.85% in assay [5]; 4.25% in assay [6].
Turning to `O=[N+]([O-])[C@@H]1C[C@@H]2C=C[C@H]1CC2`, the growth inhibition in assay [1] is 10.1%; in assay [2], 0.2%; in assay [3], 2.6%; in assay [4], -1.3%; in assay [5], 0.3%; in assay [6] it was 0.15%.
On to `O=C1NC(=O)[C@@H](OCC2CCCCC2)[C@@H]2OCC3OC(C(O)C3O)C12` (stereo partly specified), for which the growth inhibition in assay [1] was -33.9%; in assay [2], -3.1%; in assay [3], 9.9%; in assay [4], 23.2%; in assay [5], 10.3%; in assay [6] it was -5.7%.
Regarding `O=C(Cc1cc2ccccc2[nH]c1=O)Nc1ccccc1`, the growth inhibition was 9.55% in assay [1]; -7.2% in assay [2]; 6.75% in assay [3]; -27% in assay [4]; -2.2% in assay [5]; -5.55% in assay [6].
Regarding `CCCNC(C)C(C)O` (stereo unspecified), the growth inhibition was -5.9% in assay [1]; -16.4% in assay [2]; -24.1% in assay [3]; -16.3% in assay [4]; -4.75% in assay [5]; -10.9% in assay [6].
`O=[N+]([O-])c1cccc(C2OCC3(CO2)COC(c2cccc([N+](=O)[O-])c2)OC3)c1` (stereo unspecified): the growth inhibition in assay [1] was 2.95%; in assay [2], -21.8%; in assay [3], 6.5%; in assay [4], 10.2%; in assay [5] it was -3.1%; in assay [6], 10.8%.
In the case of `COc1ccc(C(c2cc3c(cc2O)OCO3)N2CCOCC2)c(OC)c1` (stereo unspecified), the growth inhibition in assay [1] was -75.2%; in assay [2] it was -31.1%; in assay [3] it was 4.15%; in assay [4], -25.9%; in assay [5], -29.6%; in assay [6] it was -17.9%.
On to `CCCC1(C)COC(/C=C/c2ccccc2)OC1` (stereo unspecified), for which the growth inhibition in assay [1] was 6.85%; in assay [2], -9.7%; in assay [3], -8.3%; in assay [4], -1.85%; in assay [5], -8.2%; in assay [6] it was 8.4%.
Consider `Cc1cc(N(CCC#N)CCC#N)ccc1N=Nc1ccccc1[N+](=O)[O-]`, for which the growth inhibition was -44.7% in assay [1]; -38.1% in assay [2]; -13.3% in assay [3]; 12.8% in assay [4]; -32% in assay [5]; -24.1% in assay [6].
With `CCCCC(C)NC=O` (stereo unspecified), the growth inhibition in assay [1] is 31.4%; in assay [2], 13%; in assay [3], 3.9%; in assay [4] it was 9%; in assay [5], 14.4%; in assay [6], 24.6%.
With `NCC(O)CSc1ccccc1` (stereo unspecified), the growth inhibition is -10.6% in assay [1]; 4.15% in assay [2]; -6.85% in assay [3]; -16.7% in assay [4]; -1.3% in assay [5]; -6.8% in assay [6].
On to `CC(=O)N1C(=O)C(=O)c2ccccc21`, for which the growth inhibition in assay [1] was 5.9%; in assay [2], -5.4%; in assay [3], -4.8%; in assay [4], -25%; in assay [5], -1.5%; in assay [6], 23.5%.
On to `Nc1cn(Cc2ccccc2)c(=O)n(Cc2ccccc2)c1=O`, for which the growth inhibition is -1.85% in assay [1]; -7.85% in assay [2]; -9.5% in assay [3]; -57.5% in assay [4]; 8.95% in assay [5]; -23.6% in assay [6].
Consider `CC(=O)c1c(N)n(C)c(=O)n(C)c1=O`, for which the growth inhibition in assay [1] is 36%; in assay [2], 2.9%; in assay [3] it was 3.55%; in assay [4], -47.1%; in assay [5], -14.6%; in assay [6], 17.4%.
As to `O=c1[nH]c(=O)n(C2CC3OCC3O2)cc1F` (stereo unspecified), the growth inhibition in assay [1] was -14.2%; in assay [2], 35.7%; in assay [3], -9.05%; in assay [4], 20.1%; in assay [5] it was -13.5%; in assay [6], 11.2%.
With `CC1(C)COC(c2ccc(Cl)cc2)OC1`, the growth inhibition was 16.6% in assay [1]; 14.6% in assay [2]; 4.3% in assay [3]; -12.5% in assay [4]; 19.5% in assay [5]; 26.1% in assay [6].
Take `O=c1[nH]cc(O)c(=O)[nH]1`: the growth inhibition in assay [1] was -25.1%; in assay [2], -41.3%; in assay [3], -8.95%; in assay [4], 12.7%; in assay [5], -17.8%; in assay [6], 6.4%.
In the case of `COC(=O)CCC(NC(=S)N/N=C(\C)c1cccs1)C(=O)OC` (stereo unspecified), the growth inhibition is 14.1% in assay [1]; -10.3% in assay [2]; 17.3% in assay [3]; 0.45% in assay [4]; 7.4% in assay [5]; -0.25% in assay [6].
